The target of test [1] is Galactokinase (Homo sapiens) (UniProt P51570). Briefly: qHTS Validation Assay for Inhibitors of Human Galactokinase (GALK) (AID 493189). In a few lines: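 GALK (5 nM) with 35 uM ATP and 100 uM galactose in HEPES pH8.0, MgCl2, NaCl, DTT, BSA; 1 h at room temperature. Residual ATP read by Kinase-Glo Plus luminescence after 10 min.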
A general note: In qHTS, concentration-response curves come from the screen itself.

Test [2] is described as follows: Validation screen for small molecules that induce DNA re-replication in SW480 colon adenocarcinoma cells (AID 504364). In outline: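 SW480 cells seeded at 250 per well were exposed to compound or DMSO for 48 hr at 37 C, 5% CO2, then stained with Hoechst for 40 min. DNA content per nucleus was imaged (405 nm ex, 500-530 nm em).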
In test [3] the target is Peptidyl-prolyl cis-trans isomerase NIMA-interacting 1 (Homo sapiens) (UniProt Q13526). Briefly: qHTS Validation Assay to Find Inhibitors of Pin1 (AID 504536; active = well fitted inhibition curve with a large enough effect in the polarisation, with a control signal flat, not every such curve was filed as active; the % refers to the polarisation). In outline:
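Fluorescence polarization competition: compounds (titration) displace HiFluor-488-labeled Pin1-1b peptide from Pin1 (0.3 uM final) in pH 7.5 HEPES buffer with DTT, 10 min at room temperature; %Activity normalized to no-enzyme wells, curves fitted.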

Test [4] concerns the target Phosphoglycerate kinase, glycosomal (Trypanosoma brucei brucei) (UniProt P07378). The test is described as follows: qHTS Validation Assay to Find Inhibitors of Phosphoglycerate Kinase (AID 504547). In outline:
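Substrate/PGK mix plus compound; reaction started with GAPDH (100nM final) to form 1,3-BPG; 60 min RT; Kinase-Glo Plus 10 min; luminescence. TEA 100mM pH 7.6, MgCl2 5mM, Tween-20 0.01%.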

Test [5] addresses phosphoglycerate mutase (Leishmania major) (UniProt Q4Q090). Briefly: qHTS Validation Assay to Find Inhibitors of Phosphoglycerate Mutase (AID 504548).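 Note: end-point luminescence from Kinase-GloPlus after the PGAM reaction; series mostly up to about 58 µM.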 Conditions: Potency: inhibition qHTS. In outline:
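L. major PGAM (1.25nM final) was added to substrate buffer and pinned compound, incubated 45 minutes at room temperature, then Kinase-GloPlus added; luminescence read after 10 minutes. Buffer: 100 mM TEA pH 7.6, 5 mM MgCl2, 0.01% Tween-20.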

Test [6] is described as follows: Inducers of the Endoplasmic Reticulum Stress Response (ERSR) in human glioma: Validation (AID 504836). In outline: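 Stably transfected U87-MG human glioma cells carrying a GRP78-based luminescent sensor were seeded at 1000 cells/well, pin-dosed with compounds and incubated 16 h. Luciferase reagent was then added, and end-point luminescence was read after 10 min at room temperature.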

Test [7] concerns the target Ubiquitin carboxyl-terminal hydrolase 1 (Homo sapiens) (UniProt O94782). The test is described as follows: Inhibitors of USP1/UAF1: Pilot qHTS (AID 504865). Note: nearly all actives have a fitted effect of over 35% in size. Note: potency is the fitted concentration of half-maximal effect. In outline:
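USP1/UAF1 complex (1nM) preincubated with compound 15 min at room temperature, then Ub-Rho substrate (150nM final) added. Fluorescence read kinetically at 480/540 nm, 6 reads every 60 seconds. Buffer: 50mM HEPES pH 7.8, 0.5mM EDTA, 0.1 mg/ml BSA, 1mM TCEP, 0.01% Tween-20.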

Test [8] in a line: qHTS for Inhibitors of ATXN expression: Validation of Cytotoxic Assay (AID 588349). In a few lines:
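HEK293 cells were dosed with titrated compounds for 72 hr at 37 degrees C. Viability was read by CellTiter Glo luminescence, with intracellular ATP as the marker of cell survival.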

A short description of test [9]: qHTS for Inhibitors of ATXN expression: Validation (AID 588378). Note: nearly all actives have a fitted effect of over 75% in size. Note: potency is the fitted concentration of half-maximal effect. In a few lines:
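Luminescence from an ATXN2-FFLuc reporter in HEK293 cells served as read-out after 24 h compound treatment at 37 degrees C; CellTiter-Fluor fluorescence was recorded first to assess viability.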

Results filed as inconclusive are left out. Activity calls are given as the source filed them. Unless noted, calls come from the whole dose curve; as a rule, active = well fitted curve in the direction sought with a large enough effect; inconclusive = small, poorly fitted or top-dose-only effect, or another doubt; inactive = no such curve, though single readings can be large; an effect the other way counts as inactive or inconclusive.

phosphoglycerate mutase (Leishmania major), sequence (Q4Q090 1-553): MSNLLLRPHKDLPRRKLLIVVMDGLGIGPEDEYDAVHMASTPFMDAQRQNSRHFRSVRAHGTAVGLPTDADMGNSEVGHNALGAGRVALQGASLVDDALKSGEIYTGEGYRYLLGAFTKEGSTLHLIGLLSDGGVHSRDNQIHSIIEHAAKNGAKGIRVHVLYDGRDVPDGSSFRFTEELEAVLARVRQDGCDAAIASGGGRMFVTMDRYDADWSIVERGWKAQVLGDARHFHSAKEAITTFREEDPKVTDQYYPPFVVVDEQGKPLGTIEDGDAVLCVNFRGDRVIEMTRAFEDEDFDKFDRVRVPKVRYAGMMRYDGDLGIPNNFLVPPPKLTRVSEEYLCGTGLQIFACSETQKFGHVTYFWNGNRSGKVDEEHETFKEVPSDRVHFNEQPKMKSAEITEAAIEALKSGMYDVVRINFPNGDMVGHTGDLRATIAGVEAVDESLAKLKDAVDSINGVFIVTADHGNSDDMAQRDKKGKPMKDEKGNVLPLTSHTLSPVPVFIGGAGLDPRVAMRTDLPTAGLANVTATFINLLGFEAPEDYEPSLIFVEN
Ubiquitin carboxyl-terminal hydrolase 1 (Homo sapiens), sequence (O94782 whole entry, looked up): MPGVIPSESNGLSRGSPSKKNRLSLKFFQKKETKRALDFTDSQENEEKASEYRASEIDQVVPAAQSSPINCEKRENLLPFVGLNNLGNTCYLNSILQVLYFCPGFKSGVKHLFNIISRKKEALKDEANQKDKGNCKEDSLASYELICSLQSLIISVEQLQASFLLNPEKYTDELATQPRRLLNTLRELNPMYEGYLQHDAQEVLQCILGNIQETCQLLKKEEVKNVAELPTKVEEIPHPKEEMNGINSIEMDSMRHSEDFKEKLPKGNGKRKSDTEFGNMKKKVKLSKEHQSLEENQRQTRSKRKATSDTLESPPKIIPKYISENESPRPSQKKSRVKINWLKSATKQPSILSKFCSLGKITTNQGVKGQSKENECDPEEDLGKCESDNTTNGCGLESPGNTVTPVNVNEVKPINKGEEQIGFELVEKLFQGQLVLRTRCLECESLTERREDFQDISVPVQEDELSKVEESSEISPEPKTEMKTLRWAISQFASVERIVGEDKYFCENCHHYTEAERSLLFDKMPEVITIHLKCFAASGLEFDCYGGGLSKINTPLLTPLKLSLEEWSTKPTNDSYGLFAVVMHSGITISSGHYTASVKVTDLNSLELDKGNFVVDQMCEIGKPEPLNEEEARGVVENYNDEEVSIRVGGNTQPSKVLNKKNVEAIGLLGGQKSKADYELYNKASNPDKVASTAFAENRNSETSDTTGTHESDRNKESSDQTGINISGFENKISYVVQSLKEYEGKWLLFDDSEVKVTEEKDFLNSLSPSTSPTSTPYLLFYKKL
Galactokinase (Homo sapiens), sequence (P51570 whole entry, looked up): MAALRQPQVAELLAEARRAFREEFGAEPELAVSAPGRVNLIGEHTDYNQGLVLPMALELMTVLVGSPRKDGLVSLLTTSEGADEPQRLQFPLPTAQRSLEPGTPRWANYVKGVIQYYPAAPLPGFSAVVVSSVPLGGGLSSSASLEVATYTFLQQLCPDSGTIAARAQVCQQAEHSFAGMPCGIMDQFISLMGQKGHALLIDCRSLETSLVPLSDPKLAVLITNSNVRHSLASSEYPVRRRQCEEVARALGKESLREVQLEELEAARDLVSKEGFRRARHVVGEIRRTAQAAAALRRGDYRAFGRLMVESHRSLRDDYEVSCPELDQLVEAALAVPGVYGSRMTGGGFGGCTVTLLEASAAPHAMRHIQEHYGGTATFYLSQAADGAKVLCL
Peptidyl-prolyl cis-trans isomerase NIMA-interacting 1 (Homo sapiens), sequence (Q13526 whole entry, looked up): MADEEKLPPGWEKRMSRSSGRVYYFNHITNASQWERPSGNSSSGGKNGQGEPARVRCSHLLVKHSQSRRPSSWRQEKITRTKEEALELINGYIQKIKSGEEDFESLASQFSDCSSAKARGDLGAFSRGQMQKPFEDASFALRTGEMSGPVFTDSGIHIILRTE
Phosphoglycerate kinase, glycosomal (Trypanosoma brucei brucei), sequence (P07378 whole entry, looked up): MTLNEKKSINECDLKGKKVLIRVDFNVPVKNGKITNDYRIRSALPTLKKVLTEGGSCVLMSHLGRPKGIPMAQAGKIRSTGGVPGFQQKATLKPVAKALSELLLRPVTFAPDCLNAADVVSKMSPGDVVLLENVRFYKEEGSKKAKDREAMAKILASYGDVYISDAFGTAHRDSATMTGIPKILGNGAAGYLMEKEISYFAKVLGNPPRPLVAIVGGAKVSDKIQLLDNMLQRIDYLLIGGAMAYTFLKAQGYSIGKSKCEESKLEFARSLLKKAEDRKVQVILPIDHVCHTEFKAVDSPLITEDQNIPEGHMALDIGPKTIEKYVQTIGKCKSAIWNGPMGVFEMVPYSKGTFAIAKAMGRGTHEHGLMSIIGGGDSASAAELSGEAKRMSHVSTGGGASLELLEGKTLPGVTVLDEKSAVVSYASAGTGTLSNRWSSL

On to `NC(=O)c1cc(N2CC2)c([N+](=O)[O-])cc1[N+](=O)[O-]`, for which the outcome in test [1] and in [6] was inactive. Also, the Potency entry in test [2], in [3], in test [4], in test [5], in test [7] and in test [8] was “inactive” in each case. In addition, the Potency entry in test [9] was “inactive”.
Regarding `C[N+]1(C)CCC(OC(=O)C(c2ccccc2)c2ccccc2)CC1`, the compound was classed as inactive in [1]. In addition, in test [2], the Potency result is “inactive”.
With `CCN(CCCl)Cc1ccccc1Br`, the compound was classed as inactive in [1] and in [6]. Further, the Potency result in [2], in test [3], in [4], in [5], in test [7] and in test [8] was “inactive” each time. Moreover, the Potency entry in [9] was “inactive”.
Take `Oc1ccc2c3c1O[C@H]1c4oc5ccccc5c4C[C@@]4(O)C(C2)N(CC2CC2)CCC314` (stereo partly specified): the compound was classed as inactive in test [1] and in test [6]. In addition, the Potency result in [2], in [3], in test [4] and in [5] was “inactive” throughout.
For `CP(=O)(O)C1=CCNCC1`, the result in test [1] and in test [6] was inactive. Also, the Potency result in test [2], in test [3], in test [4], in test [5], in test [7] and in test [8] was “inactive” in each case. Further, the Potency entry in test [9] is “inactive”.
`NC(N)=Nc1ccc2[nH]c3c(c2c1)C[C@@]1(O)[C@H]2Cc4ccc(O)c5c4[C@@]1(CCN2CC1CC1)[C@H]3O5`: the compound was called inactive in [1] and in [6]. Also, the Potency entry in [2], in test [3], in [4] and in test [5] was “inactive” in each case. Further, in [7], the Potency is 79.4 µM (active).
Consider `NC(C(=O)O)c1cc(=O)[nH]o1` (stereo unspecified), for which the compound was classed as inactive in [1] and in test [6]. Besides, the Potency result in test [2], in test [3], in test [4], in test [5], in [7] and in [8] was “inactive” throughout. Moreover, in test [9], the Potency entry is “inactive”.
Regarding `CCCN(CCC)CCc1ccc(O)c(O)c1`, the call in [1] and in test [6] was inactive. The Potency result in test [2], in test [3], in test [4], in test [5], in test [7] and in [8] was “inactive” in each case. Besides, the Potency entry in [9] was “inactive”.
As for `CC(C)(C)c1o[nH]c(=O)c1CC(N)C(=O)O` (stereo unspecified), the outcome in [1] and in [6] was inactive. Moreover, the Potency entry in [2], in [3], in test [4], in test [5], in test [7] and in [8] was “inactive” throughout. The Potency result in test [9] was “inactive”.
Take `N#CC(C#N)=Cc1cc(O)c(O)c(O)c1`: in [1], the result was inactive.
For the compound `COc1ccc2c(c1)C13CCCCC1C(C2)N(C)CC3` (stereo unspecified), the result in test [1] and in test [6] was inactive. In addition, the Potency entry in test [2], in [3], in [4], in test [5], in [7] and in test [8] was “inactive” in each case.
Turning to `CCN(CC)c1ncnc2c1ncn2[C@@H]1O[C@H](COP(=O)(O)OP(=O)(O)C(Br)(Br)P(=O)(O)O)[C@@H](O)[C@H]1O`, the call in [1] was inactive. For the same compound, the Potency entry in test [2] is “inactive”.
On to `C[C@@H]1O[C@H](C[N+](C)(C)C)CS1`, for which the call in test [1] and in [6] was inactive. Further, the Potency result in test [2], in test [3], in [4], in test [5], in test [7] and in test [8] was “inactive” throughout. Further, in test [9], the Potency entry was “inactive”.
On to `O=C1CC[C@@]2(O)C3Cc4ccc(O)c5c4C2(CCN3CC2CC2)[C@H]1O5` (stereo partly specified), for which the compound was called inactive in test [1] and in [6]. Further, the Potency entry in test [2], in test [3], in [4], in [5], in [7] and in [8] was “inactive” throughout. Moreover, the Potency entry in test [9] was “inactive”.
As to `CCCN1CCCC2Cc3[nH]ncc3CC21` (stereo unspecified), the result in [1] was inactive. Further, the Potency result in test [2] was “inactive”.
With `C[C@H](N)CN1CCc2ccc(Br)cc21`, the compound was classed as inactive in [1] and in [6]. The Potency result in test [2], in test [3], in test [4], in [5] and in test [7] was “inactive” each time. Moreover, in test [9], the Potency was 15.8 µM (active).
For the compound `CCCN1CC[C@@H]2c3cc(O)ccc3CC[C@@H]21`, the compound was classed as inactive in test [1] and in test [6]. Moreover, the Potency entry in test [2], in [3], in [4], in [5], in test [7] and in test [8] was “inactive” each time. In addition, in [9], the Potency result is “inactive”.
For `C[N+](C)(C)CCOC(=O)CBr`, the result in [1] and in test [6] was inactive. The Potency result in test [2], in [3], in test [4], in [5], in test [7] and in [8] was “inactive” in each case. In addition, in [9], the Potency result is “inactive”.
Take `CCOC(=O)c1ncn2c1[C@@H]1CCCN1C(=O)c1cc(OC)ccc1-2`: the compound was classed as inactive in [1] and in test [6]. Besides, the Potency result in test [2], in test [3], in test [4], in test [5], in test [7] and in test [8] was “inactive” in each case. Besides, in test [9], the Potency entry was “inactive”.
On to `CCCCCCC(C)(C)c1ccc([C@@H]2C[C@H](O)CC[C@H]2CCCO)c(O)c1`, for which the outcome in [1] and in test [6] was inactive. Moreover, the Potency result in test [2], in test [3], in [4] and in [5] was “inactive” throughout.
`COc1cc(CC(C)N)c(OC)cc1I` (stereo unspecified): the outcome in [1] and in test [6] was inactive. Besides, the Potency result in test [2], in test [3], in test [4], in [5] and in [7] was “inactive” each time.
For the compound `COC(=O)N1CCN(C(=O)Cc2ccc(Cl)c(Cl)c2)C(CN2CCCC2)C1` (stereo unspecified), the compound was called inactive in [1] and in [6]. Besides, the Potency result in test [2], in test [3], in test [4], in test [5] and in [7] was “inactive” each time.
In the case of `CCCN(CCC)CCc1c[nH]c2ccc(C(N)=O)cc12`, the compound was classed as inactive in [1] and in [6]. Besides, the Potency result in test [2], in test [3], in [4], in test [5], in [7] and in test [9] was “inactive” each time.
Regarding `C#CCN[C@H](C)Cc1ccccc1`, the compound was classed as inactive in [1] and in test [6]. Also, the Potency result in test [2], in test [3], in test [4], in test [5], in test [7] and in test [8] was “inactive” throughout. The Potency entry in test [9] is “inactive”.
Turning to `OC1CCCCC1N1CCC(c2ccccc2)CC1` (stereo unspecified), the call in test [1] and in test [6] was inactive. For the same compound, the Potency result in [2], in test [3], in [4], in test [5], in test [7] and in test [8] was “inactive” each time. In addition, in test [9], the Potency result is “inactive”.
As for `CO[C@H]1CC=C2CCN3CCC4=C(CC(=O)OC4)[C@]23C1`, the call in test [1] and in test [6] was inactive. Besides, the Potency entry in [2], in test [3], in [4], in [5], in test [7] and in test [8] was “inactive” each time. The Potency result in test [9] was “inactive”.
For `COc1ccc2[nH]c3c(c2c1)CCNC3`, the call in [1] and in test [6] was inactive. Also, the Potency result in test [2], in test [3], in [4], in [5], in test [7] and in [8] was “inactive” in each case.
For `NNC(=O)c1ccc(O)cc1`, the call in test [1] and in test [6] was inactive. Moreover, the Potency result in [2], in test [3], in test [4], in [5], in [7] and in test [8] was “inactive” in each case. The Potency result in test [9] is “inactive”.
Regarding `N[C@@]1(C(=O)O)CC[C@@H](C(=O)O)C1`, the compound was classed as inactive in test [1] and in test [6]. Further, the Potency result in test [2], in test [3], in test [4], in test [5], in test [7] and in test [8] was “inactive” throughout. The Potency result in test [9] was “inactive”.

For the origin of these results see PubChem BioAssay (NCATS).
